Mcl1 Noxa PPI: disrupts binding of human Mcl-1 to Noxa peptide; AID 1022; TR-FRET Mcl-1/Noxa peptide binding, 2 h; actives 1.5% (n = 220,000); inhibition, % at 21.7 µM;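 active = compounds that cut the protein-peptide binding signal by more than 50% relative to plate controls in a single-dose test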;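 also: His-tagged Mcl-1 with rhodamine Noxa BH3 peptide and terbium anti-His antibody; 0% = Mcl-1 plus Noxa peptide wells and 100% = peptide-only wells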
Mcl1-Bid inh: disrupts binding of human Mcl-1 to Bid peptide; TR-FRET Mcl-1/Bid-Dy647 peptide binding, 1536-well; inhibition, % at 21.7 µM; actives 0.97% (n = 220,000); Q07820;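 active = compounds that cut the binding signal by more than half at the single screening dose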;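 also: His-tagged Mcl-1 with europium anti-His antibody binding Bid BH3 peptide; 0% = Mcl-1 plus peptide wells and 100% = peptide-only wells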
Bim-Mcl-1: disrupts Bim peptide binding to human Mcl-1; Q07820; AID 1009; Bead-based flow cytometry, Bim peptide-Mcl-1 binding; inhibition, % at 10 µM; actives 0.1% (n = 190,000); in the data active = inhibition above about 40%;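 also: 0% = no compound tracer wells and 100% = peptide blocker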
p47phox inh: blocks human p47phox regulatory protein of NADPH oxidases; P14598; p47phox/p22phox peptide binding, fluorescence polarization, 2 h; inhibition, % at 24.7 µM; actives 0.53% (n = 220,000); AID 1274;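 active = inhibition above about 30%, limit read from the data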;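 also: 0% = p47phox with labelled peptide and 100% = labelled peptide alone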
Target sequence (P14598 whole entry, looked up): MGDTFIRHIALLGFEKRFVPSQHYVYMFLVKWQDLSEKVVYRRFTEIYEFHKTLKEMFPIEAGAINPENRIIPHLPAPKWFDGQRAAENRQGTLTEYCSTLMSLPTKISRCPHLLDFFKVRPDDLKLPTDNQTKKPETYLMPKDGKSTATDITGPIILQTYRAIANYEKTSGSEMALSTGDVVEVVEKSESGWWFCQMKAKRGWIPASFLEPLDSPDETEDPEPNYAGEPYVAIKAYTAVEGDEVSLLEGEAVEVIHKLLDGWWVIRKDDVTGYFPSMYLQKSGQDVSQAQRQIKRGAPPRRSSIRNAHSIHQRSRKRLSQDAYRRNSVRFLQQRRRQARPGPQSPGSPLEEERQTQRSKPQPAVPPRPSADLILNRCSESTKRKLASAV
14-3-3 Bad inh: disrupts binding of bovine 14-3-3 zeta to phospho-Bad peptide; actives 0.71% (n = 220,000); inhibition, % at 21.7 µM; P63103; TR-FRET 14-3-3zeta/Dy647-pBad peptide displacement, 1 h;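 active = inhibition above about 70%, limit read from the data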;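 also: 0% = full 14-3-3 plus peptide FRET controls and 100% = background without 14-3-3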
The depositor's hits bear a star; . = no result shown; [ ] = another dose, or the depositor's remark. Rows were chosen to be rich in hits. Some 3.1% of all compounds tested hit in one or more screens of this group.

SMILES	Mcl1 Noxa PPI	Mcl1-Bid inh	Bim-Mcl-1	p47phox inh	14-3-3 Bad inh
CCOc1cc(C(=O)NC(=S)Nc2ccc(Cl)c(C(=O)O)c2)cc(OCC)c1OCC	6	-9	.	-15	-7
Cc1ccc(N2CCN(S(=O)(=O)N3CCOCC3)CC2)cc1C	22	-34	0	-3	6
O=C(/C=C\c1ccco1)c1ccc(NC(=O)c2ccco2)cc1	76*	-86	0	-20	12
COc1ccc(N2CSC3=C(C#N)C(c4cc(OC)c(OC)cc4OC)CC(=O)N3C2)c(OC)c1 (stereo not drawn)	21	-44	-3	33*	-1
Cc1nc(SCC(=O)c2ccc(F)c(F)c2)[nH]c(=O)c1Oc1ccc(F)cc1	8	7	.	6	-7
COc1ccc2c(c1)CC(C1(O)C(=O)N(C)c3ccccc31)C2=O (stereo not drawn)	-11	-3	-2	4	74*
COc1cccc(C2C3=C(N=c4s/c(=C\c5ccc(O)cc5)c(=O)n42)c2ccccc2CC3)c1OC (stereo not drawn)	31	-48	6	-3	-3
C=CCNc1nc(N2CCCC2)nc2ccccc12	33	5	-1	5	9
CCCn1c(=C(C#N)C#N)s/c(=C2\C=Cc3ccccc3N2CC)c1=O	3	-26	1	37*	-2
Nc1ccc(Cc2ccc(N)c(O)c2)cc1O	87*	27	2	11	47
O=c1c2ccccc2nc(/C=C/c2cccnc2)n1CCc1ccccc1	22	95*	.	-4	68
Nc1nnc(SCC(=O)c2ccc3ccccc3c2)s1	17	-4	-2	92*	-1
CCC1=NN2C(=N)/C(=C\c3ccc(OCc4cc(=O)n5nc(CC)sc5n4)c(OC)c3)C(=O)N=C2S1	94*	-66	2	-27	4
COc1ccccc1CNC(=O)CSCc1cnn(-c2ccccc2)c1-n1cccc1	4	7	0	-7	-8
COc1cc(/C=C2\SC(N)=NC2=O)ccc1OCC(=O)Nc1ccc(C)cc1	5	61*	-1	11	97*[fluorescence artefact?]
Cn1c(=S)c2[nH]c(SCCN3CCCC3)nc2n(C)c1=O	2	-165	.	44*	3
O=C(CSc1cccc[n+]1[O-])Nc1cccc(S(=O)(=O)NC2=NCCCCC2)c1	22	-10	0	-1	4
O=[N+]([O-])c1cccc(/C=C/c2nc(C=Nc3ccc4ccccc4c3)c(O)o2)c1	81*	66*	2	19	61
CCN(CC)c1ccc(NC(=O)c2cccnc2)cc1	19	-41	-4	-1	-7
CCOc1cccc(CNCCO)c1OCc1ccc(Cl)cc1Cl	29	72*	-6	-9	4
COc1nccc(Nc2ccccc2)c1C#N	-6	-1	4	44*	.
Cc1cccc(NC(=O)Cn2cnc3ccccc3c2=O)c1C	2	-6	2	-3	92*
Nc1[nH]n(-c2ccccc2)c(=O)c1N=Nc1ccc2ncsc2c1	63*	-18	.	2	-3
Cc1cc(C(=O)CSc2nnc(-c3ccccc3)n2C)c(C)n1C	17	-99	-4	-1	-9
CCCNC(=S)NCCN1CCCCC1	14	38	1	-4	73*
SMILES	Mcl1 Noxa PPI	Mcl1-Bid inh	Bim-Mcl-1	p47phox inh	14-3-3 Bad inh
COc1ccc2nc(NC3=NCCC3)sc2c1	-15	-7	-3	-16	-6
O=c1c(-c2c(O)cc(O)c3c(=O)cc(-c4ccc(O)cc4)oc23)c(-c2ccc(O)cc2)oc2cc(O)cc(O)c12	103*	-60	.	-134	18
O=C(COC(=O)c1cccs1)NCC1CCCCC1	-4	-11	0	-2	-4
CCOC(=O)c1cc(-c2ccccc2)sc1NC(=O)COC(=O)c1cccc(S(N)(=O)=O)c1	-27	-112	0	6	73*
Cn1cnc2c(N3CCCCC3)nccc21	-21	-31	2	-9	-7
COc1ccccc1Nc1nc(NCC2CCCO2)c2ccccc2n1 (stereo not drawn)	34	2	-1	-20	-4
O=C(CCN1CCN(c2ccccc2)CC1)N/N=C/c1ccccc1O	16	-41	2	-12	-13
COc1cc(/C=N/NC(=S)N/N=C/c2cc(OC)c(OC)c(OC)c2)cc(OC)c1OC	16	-21	-3	-1	-6
CN(C(=O)c1ccc(OC2CCN(CCc3ccccc3)CC2)cc1)C1CCCCC1	10	-11	-1	1	-7
FC(F)(F)c1cccc(NC(=S)N(CCCN2CCCC2)Cc2cccn2Cc2ccc(Cl)cc2)c1	6	-37	-4	35*	12
